In the OligoGym collection one finds sensor-assay potency score (higher = more potent) data, which are given here for 24 sequences.
Also: reference of the scale not given here.

The target in the first assay is PPIL1. As to the kind of experiment: pooled miR-30 sensor sort-seq; sequence = guide strand. Conditions: shRNA.
As to TAGATAGATGCACCACCTCGAC, the sensor-assay potency score (higher = more potent) was -1.34.

As for TTAGCATTACATGTCATTCTAT, the sensor-assay potency score (higher = more potent) was -0.539.

As to TAAAATGTACTTCCATCTCTAA, the sensor-assay potency score (higher = more potent) is -0.493. The same measure, in the same setting: as for TTCTGTGGAATTTTGTGCCATT, the figure is -0.861; as for TGTAGTAACCTCGACGAGCCAA, -0.207. Regarding TAGCATTACATGTCATTCTATG, the sensor-assay potency score (higher = more potent) was -0.73. On the same count and under the same terms, then TTCTATGTCATCTAGAAGCTGG, with 0.291; and TAGATGCACCACCTCGACCTGT, with -1.02. Same read-out and setting: as for TATGTCATCTAGAAGCTGGTTC, the figure is 0.329.

For TTCACGTCGTCCACAGGGCGGT, the sensor-assay potency score (higher = more potent) is -0.967. Take TTACATGTCATTCTATGTCATC: the sensor-assay potency score (higher = more potent) was -1.08.

Regarding TTGGATCATGAAGTCTTTGATA, the sensor-assay potency score (higher = more potent) was -1.36.

A further assay concerns the target PPM1D. Described as above. The settings on record: shRNA.
For the sequence TTTCTTTAAACATTTAGCCCTA, the sensor-assay potency score (higher = more potent) was -0.501. Still for that read-out and setting: then TTGAGTAACGTCCTCCATGTAC, with -0.62. Same read-out and setting: then TTTAACAGAGTTCTTTCGCTGT, with 0.0988; and TTTACAGCAACTTATACCCTAA, with -0.288; and TTTTTTCTCCTCTTGGTCCTGG, with 0.387. Same read-out and setting: as for TATACTTGTGCTTCTGAGGGTC, the figure is 0.801; as for TTGGACTCTTCTAATGTCCTTT, -0.026. Sequence TATAATATACTTGTGCTTCTGA returned a sensor-assay potency score (higher = more potent) of 0.584. The same measure, in the same setting: then TAACAGAGTTCTTTCGCTGTGA, with 0.0976; and TTCGATTCGTTCTCTTTCCTTG, with 0.00604; and TTGAGGGTATGACTACACCTTG, with -1.21. On the same count and under the same terms, as for TTTTACAGCAACTTATACCCTA, the figure is 0.379.
